Assay results reported in ChEMBL document CHEMBL3988442, “University of Dundee, Small-Polar-MMV Screening Library” (2021).
For some of these results: Potency and affinity values are given separately.

Assays:
Set-up in all cases: scale not given: direction of the effect not stated beside the values
[1] = target: Protein translocase subunit SecA (Escherichia coli (strain K12)) (UniProt P10408); assay: Assay to Identify E. coli SecA ATPase Inhibitors; format: functional; conditions: 30 µM
[2] = target: T1, Ubiquitin-activating enzyme e1, putative (Leishmania donovani (strain BPK282A1)) (UniProt E9BSI1); assay: Leishmania donovani Ubiquitin Activating Enzyme (LdE1); format: functional; conditions: 30 µM
T1 sequence (whole entry): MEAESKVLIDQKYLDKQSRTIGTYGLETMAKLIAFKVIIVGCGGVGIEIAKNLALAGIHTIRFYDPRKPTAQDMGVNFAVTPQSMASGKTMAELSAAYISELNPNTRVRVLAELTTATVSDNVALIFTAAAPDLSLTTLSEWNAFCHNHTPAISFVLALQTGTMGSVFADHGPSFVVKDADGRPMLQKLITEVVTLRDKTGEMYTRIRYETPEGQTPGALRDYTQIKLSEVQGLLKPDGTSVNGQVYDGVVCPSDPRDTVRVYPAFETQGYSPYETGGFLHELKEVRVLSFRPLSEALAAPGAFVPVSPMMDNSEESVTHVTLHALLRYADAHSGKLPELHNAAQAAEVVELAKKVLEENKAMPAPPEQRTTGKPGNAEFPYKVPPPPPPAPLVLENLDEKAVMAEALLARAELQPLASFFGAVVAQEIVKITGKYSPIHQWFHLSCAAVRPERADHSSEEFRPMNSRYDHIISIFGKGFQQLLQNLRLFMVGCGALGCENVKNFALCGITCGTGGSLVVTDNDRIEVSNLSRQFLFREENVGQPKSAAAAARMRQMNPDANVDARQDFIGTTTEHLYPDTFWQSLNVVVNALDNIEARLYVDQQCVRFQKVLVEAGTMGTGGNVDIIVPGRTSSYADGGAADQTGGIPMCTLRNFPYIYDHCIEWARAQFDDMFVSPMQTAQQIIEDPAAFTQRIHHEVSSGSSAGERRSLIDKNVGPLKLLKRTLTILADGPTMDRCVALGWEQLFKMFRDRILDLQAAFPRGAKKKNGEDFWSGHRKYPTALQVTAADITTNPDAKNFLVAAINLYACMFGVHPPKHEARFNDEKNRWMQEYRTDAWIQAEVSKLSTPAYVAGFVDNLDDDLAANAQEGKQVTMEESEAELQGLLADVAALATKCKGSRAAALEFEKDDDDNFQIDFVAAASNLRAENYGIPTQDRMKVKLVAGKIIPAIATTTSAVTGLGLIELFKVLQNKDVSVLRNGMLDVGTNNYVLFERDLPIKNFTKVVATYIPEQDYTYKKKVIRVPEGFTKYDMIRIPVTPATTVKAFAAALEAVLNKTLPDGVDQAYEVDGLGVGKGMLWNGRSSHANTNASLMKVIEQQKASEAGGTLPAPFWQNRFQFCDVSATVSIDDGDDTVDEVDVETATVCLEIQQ

[3] = target: Sialic acid-binding Ig-like lectin 9 (Homo sapiens) (UniProt Q9Y336); assay: Hs-Siglec9 ALPHAscreen SOP 20170721; conditions: 10 µM
Chain of Sialic acid-binding Ig-like lectin 9 (Homo sapiens) (Q9Y336 whole entry): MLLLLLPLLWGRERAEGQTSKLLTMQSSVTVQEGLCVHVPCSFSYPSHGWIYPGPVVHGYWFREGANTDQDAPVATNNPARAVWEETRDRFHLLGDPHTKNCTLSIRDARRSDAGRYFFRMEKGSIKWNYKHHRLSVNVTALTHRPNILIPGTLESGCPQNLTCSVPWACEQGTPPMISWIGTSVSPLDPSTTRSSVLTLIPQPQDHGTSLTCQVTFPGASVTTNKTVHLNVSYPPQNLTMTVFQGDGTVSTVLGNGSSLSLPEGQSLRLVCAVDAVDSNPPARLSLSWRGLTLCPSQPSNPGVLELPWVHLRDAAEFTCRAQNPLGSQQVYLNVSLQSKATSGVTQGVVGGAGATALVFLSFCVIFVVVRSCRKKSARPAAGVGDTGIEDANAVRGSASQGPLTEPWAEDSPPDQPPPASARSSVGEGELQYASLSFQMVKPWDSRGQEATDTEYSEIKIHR

Trypanosoma cruzi = assay: Trypanosoma cruzi phosphomannomutase and mannose-1-phosphate guanylyltransferase assay; format: functional; conditions: 10 µM
[4] = target: T2, Arginase-2, mitochondrial (Homo sapiens) (UniProt P78540); assay: in vitro enzyme assay to detect the production of urea directly proportional to the activity of Arginase II; format: functional; conditions: 33.3 µM; further: in the data most compounds retested in dose-response had high values
T2 sequence (whole entry): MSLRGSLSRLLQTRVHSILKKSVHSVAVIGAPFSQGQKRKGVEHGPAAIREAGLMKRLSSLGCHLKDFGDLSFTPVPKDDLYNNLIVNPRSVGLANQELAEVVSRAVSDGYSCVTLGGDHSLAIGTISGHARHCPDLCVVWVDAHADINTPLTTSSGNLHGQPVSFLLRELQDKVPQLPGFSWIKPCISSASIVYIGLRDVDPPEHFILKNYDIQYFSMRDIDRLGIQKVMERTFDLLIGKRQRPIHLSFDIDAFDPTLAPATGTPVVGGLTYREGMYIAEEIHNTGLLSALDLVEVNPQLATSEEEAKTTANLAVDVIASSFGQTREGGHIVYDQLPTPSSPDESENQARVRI

[5] = target: T3, Proteasome subunit beta (Trypanosoma cruzi) (UniProt O96673); assay: Trypanosoma cruzi proteasome chymotrypsin-like activity (TcProtChymo) assay.; further: in the data most compounds retested in dose-response had high values; format: functional; conditions: 9.37 µM
T3 sequence (whole entry): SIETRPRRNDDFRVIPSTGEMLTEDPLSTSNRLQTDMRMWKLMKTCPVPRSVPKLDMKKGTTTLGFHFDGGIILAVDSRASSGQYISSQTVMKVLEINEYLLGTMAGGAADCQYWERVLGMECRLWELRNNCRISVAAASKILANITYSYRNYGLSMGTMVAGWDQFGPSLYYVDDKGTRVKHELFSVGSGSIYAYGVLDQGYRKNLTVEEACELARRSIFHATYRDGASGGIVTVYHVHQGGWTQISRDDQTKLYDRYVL

Homo sapiens = species on record: Homo sapiens; assay: To identify inhibition of the IFN signalling (Jak-Stat) pathway via expression of an eGFP reporter gene under the control of an IFN-stimulated response element (ISRE) containing MxA promoter.; format: functional; conditions: 30 µM
[6] = target: T4, Tyrosyl-tRNA synthetase, putative (Trypanosoma cruzi (strain CL Brener)) (UniProt Q4DSP6); assay: Trypanosoma cruzi tyrosyl tRNA synthetase (TcYRS) _High Tyrosine SOP; format: functional; conditions: 30 µM; further: in the data most compounds retested in dose-response had high values
T4 sequence (whole entry): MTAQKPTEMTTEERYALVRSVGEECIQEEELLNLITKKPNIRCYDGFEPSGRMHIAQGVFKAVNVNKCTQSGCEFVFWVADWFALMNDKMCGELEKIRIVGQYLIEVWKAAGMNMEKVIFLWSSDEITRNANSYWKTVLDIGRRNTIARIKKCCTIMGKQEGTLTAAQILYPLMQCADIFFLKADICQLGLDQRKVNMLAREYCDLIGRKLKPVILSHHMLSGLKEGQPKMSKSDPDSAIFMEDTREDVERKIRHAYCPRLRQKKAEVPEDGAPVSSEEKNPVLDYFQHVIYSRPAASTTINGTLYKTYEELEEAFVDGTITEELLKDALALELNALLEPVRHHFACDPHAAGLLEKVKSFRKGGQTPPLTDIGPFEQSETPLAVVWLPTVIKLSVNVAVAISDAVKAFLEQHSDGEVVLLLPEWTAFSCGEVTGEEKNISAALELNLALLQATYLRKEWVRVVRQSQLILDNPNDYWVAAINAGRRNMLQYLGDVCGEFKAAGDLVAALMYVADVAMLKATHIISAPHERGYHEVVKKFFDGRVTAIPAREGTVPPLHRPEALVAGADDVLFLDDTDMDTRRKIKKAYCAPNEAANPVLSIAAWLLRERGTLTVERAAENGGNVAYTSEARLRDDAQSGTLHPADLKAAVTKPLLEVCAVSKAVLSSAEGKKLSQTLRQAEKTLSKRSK

[7] = target: T4, Tyrosyl-tRNA synthetase, putative (Trypanosoma cruzi (strain CL Brener)); assay: Trypanosoma cruzi tyrosyl tRNA synthetase (TcYRS) SOP; format: functional; conditions: 30 µM
[8] = target: Chromo domain-containing protein 1 (Saccharomyces cerevisiae (strain ATCC 204508 / S288c) (Baker's yeast)) (UniProt P32657); assay: ScCHD-1 Enzyme Inhibition Assay; format: functional; conditions: 30 µM; further: in the data most compounds retested in dose-response had high values
Chain of Chromo domain-containing protein 1 (Saccharomyces cerevisiae (strain ATCC 204508 / S288c) (Baker's yeast)) (P32657 whole entry, the tested form may be a part): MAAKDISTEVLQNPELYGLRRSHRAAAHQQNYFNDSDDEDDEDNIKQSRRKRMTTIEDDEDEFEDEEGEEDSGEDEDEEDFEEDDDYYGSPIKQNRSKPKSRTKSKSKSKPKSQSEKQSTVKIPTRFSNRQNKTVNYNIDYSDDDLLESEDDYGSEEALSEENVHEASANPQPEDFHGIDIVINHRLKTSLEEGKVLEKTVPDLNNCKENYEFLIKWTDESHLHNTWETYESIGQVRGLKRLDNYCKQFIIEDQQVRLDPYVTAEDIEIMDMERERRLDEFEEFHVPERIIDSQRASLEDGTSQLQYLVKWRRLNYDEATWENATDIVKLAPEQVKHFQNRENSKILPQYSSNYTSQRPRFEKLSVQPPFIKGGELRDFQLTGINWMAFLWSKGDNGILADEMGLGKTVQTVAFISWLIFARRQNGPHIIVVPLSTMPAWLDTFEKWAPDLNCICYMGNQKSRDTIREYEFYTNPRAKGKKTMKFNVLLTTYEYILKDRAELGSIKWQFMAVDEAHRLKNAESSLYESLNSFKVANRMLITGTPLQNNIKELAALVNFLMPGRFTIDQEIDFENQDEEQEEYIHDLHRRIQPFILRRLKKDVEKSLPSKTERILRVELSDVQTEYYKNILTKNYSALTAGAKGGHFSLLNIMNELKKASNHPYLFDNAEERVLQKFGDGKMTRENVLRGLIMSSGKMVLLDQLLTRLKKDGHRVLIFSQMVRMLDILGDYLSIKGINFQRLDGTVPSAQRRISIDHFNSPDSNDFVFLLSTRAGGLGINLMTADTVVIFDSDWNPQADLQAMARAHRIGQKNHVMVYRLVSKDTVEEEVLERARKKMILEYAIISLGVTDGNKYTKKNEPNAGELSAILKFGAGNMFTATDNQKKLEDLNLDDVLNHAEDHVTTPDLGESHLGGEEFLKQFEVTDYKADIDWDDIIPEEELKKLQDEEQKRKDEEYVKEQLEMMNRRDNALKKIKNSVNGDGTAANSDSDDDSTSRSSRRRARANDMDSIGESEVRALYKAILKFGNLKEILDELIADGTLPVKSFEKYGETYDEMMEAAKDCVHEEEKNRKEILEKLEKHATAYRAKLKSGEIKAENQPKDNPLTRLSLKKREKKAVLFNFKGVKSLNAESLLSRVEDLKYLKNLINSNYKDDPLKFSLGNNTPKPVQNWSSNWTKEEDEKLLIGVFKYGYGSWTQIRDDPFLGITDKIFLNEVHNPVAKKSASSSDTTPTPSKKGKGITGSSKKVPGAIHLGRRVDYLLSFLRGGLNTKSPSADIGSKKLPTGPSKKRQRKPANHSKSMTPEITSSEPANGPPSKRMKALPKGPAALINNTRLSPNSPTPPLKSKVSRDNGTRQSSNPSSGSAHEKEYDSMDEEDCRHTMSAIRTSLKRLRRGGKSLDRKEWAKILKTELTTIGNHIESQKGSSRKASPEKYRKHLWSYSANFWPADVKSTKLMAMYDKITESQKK

Chain of Protein translocase subunit SecA (Escherichia coli (strain K12)) (P10408 whole entry): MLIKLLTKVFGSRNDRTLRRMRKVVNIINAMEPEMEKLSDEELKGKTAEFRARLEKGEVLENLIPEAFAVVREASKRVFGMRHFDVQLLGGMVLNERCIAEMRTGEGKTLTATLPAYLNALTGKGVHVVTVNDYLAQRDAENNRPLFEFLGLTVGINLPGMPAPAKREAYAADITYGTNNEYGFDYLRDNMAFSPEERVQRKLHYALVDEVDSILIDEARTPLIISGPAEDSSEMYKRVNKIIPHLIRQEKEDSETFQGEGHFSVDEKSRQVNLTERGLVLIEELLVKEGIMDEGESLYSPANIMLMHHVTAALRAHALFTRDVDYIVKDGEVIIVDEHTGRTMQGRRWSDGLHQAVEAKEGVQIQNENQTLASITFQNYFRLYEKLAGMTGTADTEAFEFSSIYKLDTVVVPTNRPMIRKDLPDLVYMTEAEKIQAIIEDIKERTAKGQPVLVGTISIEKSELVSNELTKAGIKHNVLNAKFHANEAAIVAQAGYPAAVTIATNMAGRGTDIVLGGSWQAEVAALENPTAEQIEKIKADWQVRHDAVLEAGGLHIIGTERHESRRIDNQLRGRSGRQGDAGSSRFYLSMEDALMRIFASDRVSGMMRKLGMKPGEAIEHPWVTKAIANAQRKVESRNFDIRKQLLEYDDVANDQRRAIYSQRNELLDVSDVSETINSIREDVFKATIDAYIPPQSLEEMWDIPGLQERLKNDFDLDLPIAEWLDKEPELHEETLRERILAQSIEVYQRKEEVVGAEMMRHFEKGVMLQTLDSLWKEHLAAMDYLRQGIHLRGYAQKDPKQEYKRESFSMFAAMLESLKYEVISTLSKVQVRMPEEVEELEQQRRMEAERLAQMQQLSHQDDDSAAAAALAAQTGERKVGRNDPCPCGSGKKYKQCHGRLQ

Structure (SMILES)	Percent Effect [1] [%]	Percent Effect [2] [%]	Percent Effect [3] [%]	Percent Effect (Trypanosoma cruzi) [%]	Percent Effect [4] [%]	Percent Effect [5] [%]	Percent Effect (Homo sapiens) [%]	Percent Effect [6] [%]	Percent Effect [7] [%]	Percent Effect [8] [%]
CC(C)CCCNC(=O)Nc1ccc(F)c(C(N)=O)c1	-0.324	23.4	0.112	2.61	-6.76	12.3	14.9	6.86	30.6	-10.9
O=C(CSc1ccccn1)N1C[C@H]2CC[C@@H]1CN(Cc1cscn1)C2	-11.4	0	4.87	-3.78	-0.35	13.9	11.3	-3.72	-4.88	-3.86
CC1CN(CC2CCCCC2)CCN1c1ccc2nncn2n1 (stereo not given)	3.17	15.4	-7.37	-4.6	-0.82	16.1	58.1	5.26	8.43	95.7
CCN1C(=O)CCCC12CCCN(C(=O)c1conc1C)C2 (stereo not given)	-1.85	3.9	-5.23	-3.75	-0.457	5.75	14	-4.83	-5	-2.52
CC(C)n1ccnc1C1CCN(C(=O)C2COc3ccccc3O2)CC1 (stereo not given)	-9.12	5.41	10.4	7.08	12.9	13.2	-5.55	7.98	14.6	-3.02
CN1CC(=O)N(c2ccccc2)CC12CCN(CC1CC1)C2 (stereo not given)	-2.12	-1.3	-3.04	-6.13	1.22	10.5	-3.51	-0.526	0	-0.704
c1csc(-c2nc(CNC3CCc4ncnn4C3)cs2)c1 (stereo not given)	-3.1	10.3	2.55	0.469	2.05	7.93	0.908	6.22	18.1	1.57
CCc1nnc2n1CCN(Cc1nc(-c3ccoc3)no1)C2	-4.35	5.13	5.33	4.22	1.64	9.47	-10.4	12	22.9	-4.51
Cc1cc(C)n(C2CCCN(C(=O)COCC(F)(F)F)C2)n1 (stereo not given)	-4.46	2.56	11.4	0.657	6.15	-7.59	-11.3	1.44	-1.21	-0.331
CC(=O)c1sc(Nc2ccc(Cl)cn2)nc1C	-2.68	24.7	1.41	1.13	0.913	12.6	24.7	2.9	-37.5	-10.7
COC(=O)CC(c1ccc(OC)c(OC)c1)c1oc(C)cc(=O)c1O (stereo not given)	-11	2.7	0.92	-4.75	-10.1	4.45	14.4	-0.532	-2.44	-0.871
Cc1n[nH]c(C)c1C1COCCN1C(=O)c1cc(Cl)c[nH]1 (stereo not given)	-1.38	2.56	3.4	-3.47	9.02	-1.96	15	-2.39	1.21	2.03
CN1CC(c2ccccc2)CC12CCN(C(=O)c1ccc(F)cc1)CC2 (stereo not given)	-9.69	0	9.54	-2.04	2.45	6.34	16.1	0.532	2.44	-1.53
